Source: PubChem BioAssay
ST2 inh: inhibitors of human ST2 (IL1RL1) binding to IL-33, primary screen, biochemical, AlphaLISA. Interleukin-1 receptor-like 1 (Homo sapiens), Q01638. 2.3% of 78,000 active. inhibition, % for hits at 17 µM. AlphaLISA ST2-Fc/biotin-IL-33 interaction, 1 h; in the data active = inhibition above about 30%
Target sequence (Q01638 whole entry, looked up): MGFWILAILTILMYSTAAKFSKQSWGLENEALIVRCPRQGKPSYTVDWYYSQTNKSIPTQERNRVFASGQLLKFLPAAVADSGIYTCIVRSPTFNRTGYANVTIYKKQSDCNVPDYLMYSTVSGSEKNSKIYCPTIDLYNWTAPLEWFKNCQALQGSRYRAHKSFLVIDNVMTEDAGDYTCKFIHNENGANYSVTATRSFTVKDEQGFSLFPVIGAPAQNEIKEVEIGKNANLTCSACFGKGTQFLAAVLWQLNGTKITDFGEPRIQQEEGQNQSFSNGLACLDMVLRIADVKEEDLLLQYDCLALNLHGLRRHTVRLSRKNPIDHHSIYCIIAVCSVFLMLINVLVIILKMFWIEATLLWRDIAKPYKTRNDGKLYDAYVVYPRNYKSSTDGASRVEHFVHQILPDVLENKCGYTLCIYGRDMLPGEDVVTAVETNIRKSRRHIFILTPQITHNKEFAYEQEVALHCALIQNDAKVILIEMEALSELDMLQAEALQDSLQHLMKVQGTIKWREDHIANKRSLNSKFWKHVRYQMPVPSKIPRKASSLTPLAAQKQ
Starred values were filed as active, the others as inactive; i = inactive. Many of the other results were omitted from the sample, so hits are more common in it than they were.

SMILES | ST2 inh
COc1ccc(CC2(C)OC(c3ccc([N+](=O)[O-])cc3)=NN2C(C)=O)cc1 (stereo not drawn) | 49%*
O[C@@H]1C[C@@H](c2nc(-c3ccc(OC(F)(F)F)cc3)no2)N(Cc2ccccc2)C1 | i
C=CCC1c2cccc(C(=O)O)c2C(=O)N1c1cccc(OC)c1 (stereo not drawn) | i
CC(=O)Nc1ccc(-c2nc3cc4sc(-c5ccc(NC(C)=O)cc5)nc4cc3s2)cc1 | i
N#C/C(=C\c1cccc(F)c1)c1nc(-c2cc3ccccc3oc2=O)cs1 | i
CCC(C)NC(=O)c1cn(CC(C)C)c(=O)c2cc(OC)c(OC)cc12 (stereo not drawn) | i
COC(=O)c1cc(O)c(OCc2ccccc2)c(O)c1 | i
Cc1cccc(C(=O)Nc2cc(Cl)ccc2Cl)c1 | i
CN(C)c1ccc(/C=C2\N=C(c3cccc([N+](=O)[O-])c3)OC2=O)cc1 | i
Cc1ccc(C)c(-c2csc(Nc3ncccn3)n2)c1 | i
CNc1nc(-c2cc(NC3CCNCC3)nc3[nH]ccc23)nc2c1CCC2 | 37%*
COc1ccc(N=Cc2ccc(Oc3ccc([N+](=O)[O-])cc3[N+](=O)[O-])c(OC)c2)cc1 | 34%*
CCOC(=O)CC1(S(=O)(=O)c2ccc(F)cc2)CCN(Cc2ccc(C)o2)CC1 | i
CCNC(=O)[C@@]12CC[C@](C)(C(=O)C1)C2(C)C | i
O=C(NCC1CCCO1)c1ccccc1Sc1ccc([N+](=O)[O-])cc1 (stereo not drawn) | i
Cc1cc(C)c(S(=O)(=O)N2CCC(N(C)CCC(C)C)CC2)c(C)c1 | i
CC1=C[C@@H](CNC(=O)c2ccncc2)[C@H](C(C)C)C[C@H]1CC(=O)NCc1ccccn1 | i
Cc1nnc(NC(=O)C2CC=CCC2C(=O)O)s1 (stereo not drawn) | i
Cc1ccc(-n2nc3c(c2NC(=O)c2ccc(Br)cc2)CSC3)cc1 | i
Cc1cc(NCCCN(C)C)n2c(nc3ccccc32)c1C#N | i
Cc1c(N=Cc2ccccc2)cc([N+](=O)[O-])cc1[N+](=O)[O-] | i
C=CCN(CC=C)C(=O)CN1CCCC(c2cc(=O)[nH]c(C)n2)C1 (stereo not drawn) | i
O=C(O)c1ccc(CN2C[C@H](O)C[C@H]2c2nc(-c3ccccc3)no2)cc1 | i
O=C(NCc1cccc(Cl)c1)c1cnc2n(c1=O)CCS2 | i
Cn1ccc(C(=O)Nc2c(F)c(F)cc(F)c2F)n1 | i
SMILES | ST2 inh
N=C1S/C(=C\c2ccccc2F)C(=O)N1c1ccc2c(c1)OCO2 | i
CC(=O)NC(=O)c1cc2cc(Br)ccc2oc1=Nc1ccccc1F | i
COc1cccc(Nc2nc3ccccc3nc2NS(=O)(=O)c2ccc(NC(C)=O)cc2)c1 | 37%*
O=C(c1ccc(Cn2cccn2)o1)N1C[C@H]2CC=CC[C@H]2C1 | i
Cc1ccc(Cc2c(C)nc3nc(SCC(=O)NC(C)(C)C)nn3c2C)cc1 | i
COc1cc(-c2ccc(NC(C)=O)c(OC)c2)ccc1NC(C)=O | i
CCN(CC)c1ccc(NS(=O)(=O)c2ccc(OC)cc2)cc1 | 35%*
OC(COCc1ccc(Cl)cc1)CN1CCN(c2ccc(F)cc2)CC1 (stereo not drawn) | i
COc1cc2c(cc1CNC(=O)c1cn3c(n1)CNCC3)CCC2 | i
CCOC(=O)c1nc(Nc2ccc(C)c(Cl)c2)c2ccccc2n1 | i
COCC(=O)Nc1cc(C(=O)NC(C)Cn2ccc3ccccc32)c2c(c1)nc(C1CCC1)n2C (stereo not drawn) | i
Cc1ccc(-c2nnc(-c3nc(NCc4ccccn4)c4ccccc4n3)o2)cc1 | i
O=C(Nc1ccc2c(c1)Cc1ccccc1-2)c1ccc(F)cc1 | i
COCCNC(=O)[C@@H](C)[C@@H]1CCc2c(C)cc(OC)c(C)c2C1 | i
N#CNC(N)=Nc1ccccc1 | i
N#Cc1c(N)n(-c2ccc(Br)cc2)c2nc3ccccc3nc12 | i
COCC(C)NC(=O)c1cc(-c2ccc(Cl)c(Cl)c2)on1 (stereo not drawn) | i
NS(=O)(=O)c1ccc(NC(=O)c2ccc(-c3ccccc3)cc2)cc1 | 30%*
Cc1ccc(NC(=O)c2ccc(C(=O)Nc3ccc(C)cc3)cc2)cc1 | i
O=[N+]([O-])C=C(c1ccccc1)c1ccccc1 | 39%*
CCCCc1c(C(=O)O)cc(C)cc1C(=O)O | i
CC(=O)Nc1sc2c(c1C#N)CCCC2 | i
O=C1N=C(N2CCCC2)S/C1=C\c1ccccc1O | i
O=C(O)CCN(CCC(=O)O)c1nnc(-c2ccccc2)o1 | i
Cc1c(C(C)NCCCc2ccccc2)cnn1-c1cccc(F)c1 (stereo not drawn) | i
SMILES | ST2 inh
Cc1ccc(C2OC(=O)c3ccccc32)cc1Cl (stereo not drawn) | i
C/C(=C\c1ccc(-c2ccc(Cl)c(C(=O)O)c2)o1)[N+](=O)[O-] | 32%*
COc1ccc(C2SCCN2S(=O)(=O)c2ccc(Br)cc2)cc1[N+](=O)[O-] (stereo not drawn) | i
CC1=C(C(=O)OC2CCCCC2)C(c2ccc(Cl)cc2)n2ncnc2N1 (stereo not drawn) | i
CCN(CC)CC(O)COc1cc([N+](=O)[O-])ccc1N1CCCC1 (stereo not drawn) | i
CC(C)(C)C(=O)NCc1nc2ccccc2[nH]1 | i
COc1ccc(CCNc2oc(COc3ccccc3C)nc2C#N)cc1OC | 38%*
Cc1cc(C(F)(F)F)c(C#N)c(SCC(N)=O)n1 | i
CCNc1ccnc(-c2cccc3[nH]ccc23)n1 | i
COc1ccc(CNc2ccc3c(c2)ncn3C2CCCCC2)cc1 | 39%*
CC1=C(C(=O)N2CCOCC2)C(c2ccccc2F)n2c(nc3ccccc32)N1 (stereo not drawn) | i
CS(=O)(=O)c1ccc(CN2C[C@H](O)C[C@H]2c2nc(-c3ccc(OC(F)(F)F)cc3)no2)cc1 | 32%*
O=c1[nH]c(SCc2nc3ccc([N+](=O)[O-])cc3[nH]2)nc2ccccc12 | i
CCC1=C(c2ccc(OC)cc2)S(=O)(=O)N(CC(=O)Nc2ccc(C)c(Cl)c2)C1=O | i
O=C(O)c1ccc2c(c1)C(=O)/C(=C\c1ccc([N+](=O)[O-])o1)C2=O | 91%*
Cc1cccc(NC(c2cccc(Cl)c2)c2ccc3cccnc3c2O)n1 (stereo not drawn) | 34%*
CCCSCCCNc1nc(-c2nnc(-c3cccc(C)c3)o2)nc2ccccc12 | i
c1ccc(CN2CCN(Cc3c[nH]c4ccccc34)CC2)nc1 | i
O=[N+]([O-])c1ccc(-c2cn3ccsc3n2)cc1 | i
COc1cc(C2Nc3ccccc3NC3=C2C(=O)CC(C)(C)C3)cc([N+](=O)[O-])c1O (stereo not drawn) | i
CCOc1cc(C2NC(=O)NC(C)=C2C(=O)OC(C)C)ccc1OCc1ccccc1 (stereo not drawn) | i
COc1ccc(/C=c2\sc3nnc(-c4ccccc4Cl)n3c2=O)cc1 | i
Cc1ccc(S(=O)(=O)N2CCN(c3ccccc3)CC2)cc1 | i
